# According to the supplement of paper PMC9694430:
# Structures can show the parent of a compound that is named as a salt.
# Tested on: LOC_OS01G10900-cb004
# Experiment: thermal shift delta Tm vs DMSO control; higher = stronger stabilization (binding)
# Settings: 12.5 µM; protein concentration 2 µM
# Method in brief: (§1)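 Thermal shift values come from differential scanning fluorimetry on purified rice kinase domains made in E. coli, with melting temperatures obtained from Boltzmann fits. Samples of 19.5 μl held 2 μM kinase, 100 mM potassium phosphate pH 7.5, 150 mM NaCl, 10% glycerol, 5 × SYPRO Orange and compound in DMSO, and were heated from 25°C to 95°C at 0.05°C/s. Each shift is a triplicate mean relative to the DMSO-only protein sample.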
# 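Further: purified Escherichia coli-expressed rice kinase domain construct.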
row,SMILES,thermal shift delta Tm [°C]
1,Cc1cnc(Nc2ccc(OCCN3CCCC3)cc2)nc1Nc1cccc(S(=O)(=O)NC(C)(C)C)c1,0.57
2,CN1CCN(CCOc2cc(OC3CCOCC3)c3c(Nc4c(Cl)ccc5c4OCO5)ncnc3c2)CC1 [Saracatinib (AZD0530)],0.58
3,Cn1cc(-c2ccc(F)c(C(F)(F)F)c2)nc1C1CCN(c2ncnc3[nH]ncc23)CC1,0.51
4,O=C(O)c1ccc2c(c1)nc(Nc1cccc(Cl)c1)c1ccncc12 [Silmitasertib (CX-4945)],1.54
5,Cn1c(=O)c(F)c(Nc2ccc(I)cc2F)c2c(=O)n(C[C@@H](O)CO)cnc21,0.49
6,O=C(NC[C@H](O)CO)c1ccncc1Nc1ccc(I)cc1F,1.79
7,COc1c(C)c(C(=O)c2ccc(N)c(C(=O)O)c2)n2ccccc12,0.42
8,COc1cc(N2CCC(N)CC2)ccc1Nc1ncc(Cl)c(-c2c[nH]c3ccccc23)n1,2.95
9,C=CC(=O)Nc1ccc2ncnc(Nc3ccc(OCc4cccc(F)c4)c(Cl)c3)c2c1,3.29
10,CCS(=O)(=O)N1CCN(c2ccc(Nc3ncc(C(N)=O)c(NC4CC4)n3)cc2)CC1,1.08
11,O=C1c2ccc(Nc3ccc(F)cc3F)cc2CCc2ccc(OC[C@H](O)CO)cc21 [Skepinone-L],1.14
12,CCN1C(=O)CNc2ncc(-c3ccc(-c4nc[nH]n4)nc3C)nc21,1.31
13,Cc1ccc(CNc2ncnc3ccc(-c4ccc(CO)o4)cc23)o1,0.39
14,CCc1cncnc1N1CCN(Cc2nc3ccc(C(F)(F)F)cc3[nH]2)CC1,0.36
15,Cc1cc(CN2CCN(c3c(Br)cnc4nc(-c5ccc(N6CCN(C)CC6)cc5)[nH]c34)CC2)no1,1.57
16,Cc1nc(-c2cn3c(n2)-c2ccc(-c4cnn(C(C)(C)C(N)=O)c4)cc2OCC3)n(C(C)C)n1 [Taselisib (GDC 0032)],0.24
17,Cc1ccc(NC(=O)c2ccc(CN3CCN(C)CC3)cc2)cc1Nc1nccc(-c2cccnc2)n1 [Imatinib Mesylate (STI571)],1.18
18,O=c1cc(N2CCOCC2)oc2c(-c3ccccc3)cccc12,3.69
19,Nc1ncccc1-c1nc2ccc(-c3ccccc3)nc2n1-c1ccc(C2(N)CCC2)cc1 [Miransertib (ARQ 092) HCl],0.6

row,SMILES,thermal shift delta Tm [°C]
1,CNS(=O)(=O)C[C@H]1CC[C@H](N(C)c2[nH]cnc3nccc2-3)CC1 [Oclacitinib],0.3
2,N#Cc1ccc2[nH]c(O)c(-c3ccc(CN4CCOCC4)cn3)c2c1,0.41
3,C[C@]1(O)C[C@@H](c2nc(-c3ccc4ccc(-c5ccccc5)nc4c3)c3c(N)nccn32)C1 [Linsitinib (OSI-906)],0.14
4,CN1CCC(COc2cnc(-c3cccc(Cn4nc(-c5cccc(C#N)c5)ccc4=O)c3)nc2)CC1,0.17
5,CC(C)(C)c1nc(-c2ccc(NC(=O)Nc3cccc(C(F)(F)F)c3)c3ccccc23)c2c(N)nccn12 [kira6],0.45
6,Oc1c(F)cc(-c2cnccc2-c2ccc(N3CCOCC3)cc2)cc1F,0.19
7,CC(C)[C@H](CO)Nc1nc(Nc2cccc(Cl)c2)c2ncn(C(C)C)c2n1 [Purvalanol A],0.07
8,CNC(=O)c1cc(Oc2ccc(NC(=O)Nc3ccc(Cl)c(C(F)(F)F)c3)cc2)ccn1 [Sorafenib],1.53
9,O=c1cc(-c2cccc3c2Sc2ccccc2S3)oc(N2CCOCC2)c1,1.94
10,N#Cc1c(Oc2ccc(F)c(NC(=O)Cc3cccc(C(F)(F)F)c3)c2)ccc2nc(NC(=O)C3CC3)sc12,0.14
11,CC[C@@](C)(Nc1ccnc(-c2c[nH]c3ncccc23)n1)C(=O)NCC(F)(F)F [Decernotinib (VX-509)],-0.38
12,CCNC(=O)Nc1ccc(-c2nc3c(c(N4CCOC[C@@H]4C)n2)CCN(C2COC2)C3)cc1,0.25
13,COc1cc(OC)cc(N(CCNC(C)C)c2ccc3ncc(-c4cnn(C)c4)nc3c2)c1,0.16
14,C[C@@]1(C(=O)Nc2ccc(F)nc2)CCCN1c1nc(Nc2cc(C3CC3)n[nH]2)c2cccn2n1,0.11
15,O=C1CCc2c(Oc3ccc4c(c3)[C@@H]3[C@H](O4)[C@H]3c3nc4cc(C(F)(F)F)ccc4[nH]3)ccnc2N1 [Lifirafenib (BGB-283)],2.3
16,O=C1Nc2ccc(CN3C(=O)CSC3=O)cc2/C1=C/c1cc(CN2CCOCC2)c[nH]1,0.75
17,CN(c1ccccc1CNc1nc(Nc2ccc3c(c2)CC(=O)N3)ncc1C(F)(F)F)S(C)(=O)=O,2.35
18,Cc1nc(N)sc1-c1ccnc(Nc2ccc(N3CCOCC3)cc2)n1,1.74

# Tested on: LOC_OS01G13800-cb001
# Experiment: as above
# Settings: 12.5 µM; protein concentration 2 µM
# Method in brief: as §1
row,SMILES,thermal shift delta Tm [°C]
1,Cc1cnc(Nc2ccc(OCCN3CCCC3)cc2)nc1Nc1cccc(S(=O)(=O)NC(C)(C)C)c1,-0.28
2,CN1CCN(CCOc2cc(OC3CCOCC3)c3c(Nc4c(Cl)ccc5c4OCO5)ncnc3c2)CC1 [Saracatinib (AZD0530)],0.11
3,Cn1cc(-c2ccc(F)c(C(F)(F)F)c2)nc1C1CCN(c2ncnc3[nH]ncc23)CC1,0.16
4,O=C(O)c1ccc2c(c1)nc(Nc1cccc(Cl)c1)c1ccncc12 [Silmitasertib (CX-4945)],0.77
5,Cn1c(=O)c(F)c(Nc2ccc(I)cc2F)c2c(=O)n(C[C@@H](O)CO)cnc21,0.43
6,O=C(NC[C@H](O)CO)c1ccncc1Nc1ccc(I)cc1F,0.34
7,COc1c(C)c(C(=O)c2ccc(N)c(C(=O)O)c2)n2ccccc12,-0.23
8,COc1cc(N2CCC(N)CC2)ccc1Nc1ncc(Cl)c(-c2c[nH]c3ccccc23)n1,-0.64
9,C=CC(=O)Nc1ccc2ncnc(Nc3ccc(OCc4cccc(F)c4)c(Cl)c3)c2c1,2.47
10,CCS(=O)(=O)N1CCN(c2ccc(Nc3ncc(C(N)=O)c(NC4CC4)n3)cc2)CC1,0.55
11,O=C1c2ccc(Nc3ccc(F)cc3F)cc2CCc2ccc(OC[C@H](O)CO)cc21 [Skepinone-L],-0.71
12,CCN1C(=O)CNc2ncc(-c3ccc(-c4nc[nH]n4)nc3C)nc21,0.86
13,Cc1ccc(CNc2ncnc3ccc(-c4ccc(CO)o4)cc23)o1,-0.33
14,CCc1cncnc1N1CCN(Cc2nc3ccc(C(F)(F)F)cc3[nH]2)CC1,0.07
15,Cc1cc(CN2CCN(c3c(Br)cnc4nc(-c5ccc(N6CCN(C)CC6)cc5)[nH]c34)CC2)no1,0.82
16,Cc1nc(-c2cn3c(n2)-c2ccc(-c4cnn(C(C)(C)C(N)=O)c4)cc2OCC3)n(C(C)C)n1 [Taselisib (GDC 0032)],0.32
17,Cc1ccc(NC(=O)c2ccc(CN3CCN(C)CC3)cc2)cc1Nc1nccc(-c2cccnc2)n1 [Imatinib Mesylate (STI571)],0.6
18,O=c1cc(N2CCOCC2)oc2c(-c3ccccc3)cccc12,0.14
19,Nc1ncccc1-c1nc2ccc(-c3ccccc3)nc2n1-c1ccc(C2(N)CCC2)cc1 [Miransertib (ARQ 092) HCl],-0.45

row,SMILES,thermal shift delta Tm [°C]
1,CNS(=O)(=O)C[C@H]1CC[C@H](N(C)c2[nH]cnc3nccc2-3)CC1 [Oclacitinib],0.42
2,N#Cc1ccc2[nH]c(O)c(-c3ccc(CN4CCOCC4)cn3)c2c1,-0.53
3,C[C@]1(O)C[C@@H](c2nc(-c3ccc4ccc(-c5ccccc5)nc4c3)c3c(N)nccn32)C1 [Linsitinib (OSI-906)],0.82
4,CN1CCC(COc2cnc(-c3cccc(Cn4nc(-c5cccc(C#N)c5)ccc4=O)c3)nc2)CC1,-0.5
5,CC(C)(C)c1nc(-c2ccc(NC(=O)Nc3cccc(C(F)(F)F)c3)c3ccccc23)c2c(N)nccn12 [kira6],1.09
6,Oc1c(F)cc(-c2cnccc2-c2ccc(N3CCOCC3)cc2)cc1F,0.41
7,CC(C)[C@H](CO)Nc1nc(Nc2cccc(Cl)c2)c2ncn(C(C)C)c2n1 [Purvalanol A],-0.49
8,CNC(=O)c1cc(Oc2ccc(NC(=O)Nc3ccc(Cl)c(C(F)(F)F)c3)cc2)ccn1 [Sorafenib],1.59
9,O=c1cc(-c2cccc3c2Sc2ccccc2S3)oc(N2CCOCC2)c1,0.13
10,N#Cc1c(Oc2ccc(F)c(NC(=O)Cc3cccc(C(F)(F)F)c3)c2)ccc2nc(NC(=O)C3CC3)sc12,0.81
11,CC[C@@](C)(Nc1ccnc(-c2c[nH]c3ncccc23)n1)C(=O)NCC(F)(F)F [Decernotinib (VX-509)],0.4
12,CCNC(=O)Nc1ccc(-c2nc3c(c(N4CCOC[C@@H]4C)n2)CCN(C2COC2)C3)cc1,0.66
13,COc1cc(OC)cc(N(CCNC(C)C)c2ccc3ncc(-c4cnn(C)c4)nc3c2)c1,0.03
14,C[C@@]1(C(=O)Nc2ccc(F)nc2)CCCN1c1nc(Nc2cc(C3CC3)n[nH]2)c2cccn2n1,0.04
15,O=C1CCc2c(Oc3ccc4c(c3)[C@@H]3[C@H](O4)[C@H]3c3nc4cc(C(F)(F)F)ccc4[nH]3)ccnc2N1 [Lifirafenib (BGB-283)],1.54
16,O=C1Nc2ccc(CN3C(=O)CSC3=O)cc2/C1=C/c1cc(CN2CCOCC2)c[nH]1,0.08
17,CN(c1ccccc1CNc1nc(Nc2ccc3c(c2)CC(=O)N3)ncc1C(F)(F)F)S(C)(=O)=O,0.34
18,Cc1nc(N)sc1-c1ccnc(Nc2ccc(N3CCOCC3)cc2)n1,0.29
